Source: PubChem
VP16 counter: inhibits Gal4-VP16 luciferase reporter, ROR gamma counter-screen; Drosophila S2 Gal4-VP16 UAS-luciferase, luminescence, 20 h; Potency, µM (top dose mostly 53.6 µM), without a hit: at the highest dose activity, negative = inhibition, most hits filed as inhibitors; 310,000 tested, 3.5% active; AID 2546;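 note: Gal4-VP16 expression switched on by copper sulfate through the metallothionein promoter; % is set by controls: 0 for no effect and ±100 for the full control effect; nearly all actives have a fitted effect of over 50% in size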
S2 tox: reduces viability in counter-screen for ATXN expression inhibitors. S2 cells (HEK-293 line with an ATXN2-luciferase reporter) viability, CellTiter-Fluor protease fluorescence, 24 h. 400,000 tested, 0.49% active. AID 651635. Potency, µM (highest dose often 56.7 µM), most hits filed as cytotoxic; note: nearly all actives have a fitted effect of over 40% in size
RORgamma inh: inhibitors of mouse ROR gamma transcriptional activity; 310,000 tested, 5.4% active; Potency, µM (highest dose often 53.6 µM), inactives show at the top dose activity change, negative = inhibition, actives largely listed as inhibitors; P51450; Drosophila S2 Gal4-RORgamma UAS-luciferase reporter, 20 h; AID 2551; note: % is set by controls: 0 for no effect and ±100 for the full control effect; nearly all actives have a fitted effect of over 60% in size
Target sequence (P51450 whole entry, looked up, the tested form may be a part): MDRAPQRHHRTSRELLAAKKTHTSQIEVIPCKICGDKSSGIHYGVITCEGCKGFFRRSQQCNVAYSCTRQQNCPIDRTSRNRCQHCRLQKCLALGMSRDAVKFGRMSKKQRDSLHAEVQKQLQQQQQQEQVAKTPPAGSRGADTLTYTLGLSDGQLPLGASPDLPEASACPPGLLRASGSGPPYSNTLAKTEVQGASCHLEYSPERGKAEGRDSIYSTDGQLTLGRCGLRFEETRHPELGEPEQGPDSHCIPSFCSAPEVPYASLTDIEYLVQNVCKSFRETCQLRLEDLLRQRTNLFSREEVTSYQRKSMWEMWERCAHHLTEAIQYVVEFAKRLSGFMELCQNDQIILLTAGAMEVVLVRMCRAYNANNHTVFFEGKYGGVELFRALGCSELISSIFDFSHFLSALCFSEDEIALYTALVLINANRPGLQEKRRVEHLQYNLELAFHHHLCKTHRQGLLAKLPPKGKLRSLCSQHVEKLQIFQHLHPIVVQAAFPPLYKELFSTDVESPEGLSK
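Luciferase reporter read in Schneider cells carrying Gal4-RORγ (mouse) and UAS-Photinus luciferase; cells given compound 1 h before 700 uM copper sulfate induction, then incubated 20 h at ambient temperature.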
TGFb SMAD3 inh: blocks TGF-b signaling | HepG2 CAGA-GFP TGF-b/SMAD3 reporter, GFP fluorescence, 18 h; TGF-beta stimulated, 500 pg/mL final | 410,000 tested, 1.2% active | AID 588855 | Potency, µM (series often up to 46.1 µM), for the others: at the highest dose activity, negative = inhibition, hits mostly inhibitors; note: % is set by controls: 0 for no effect and ±100 for the full control effect; nearly all actives have a fitted effect of over 65% in size
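Per well, imaged GFP fluorescence of HEPG2 CAGA-GFP cells gives the signal; cells get compound, then TGF-beta (500 pg/mL final), 18 h at 37 degrees C; %Activity versus -TGF-beta and +DMSO controls.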
HepG2 viability: kills HepG2 cells in TGF-b inhibitor counter-screen | 410,000 tested, 0.76% active | HepG2 CAGA-GFP viability, ATP luminescence, 18 h | Potency, µM (highest dose often 46.1 µM), inactives show top-dose activity change, negative = cytotoxicity, hits mostly cytotoxic
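HepG2 CAGA-GFP cells (1000/well, DMEM with 1% FBS) received compound, then TGF-beta at 500 pg/mL final, and were incubated 18 hours at 37 degrees C. Viability was read by CellTiter-Glo luminescence. Media-only wells were set as complete cell-killing and DMSO as no toxicity.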
ATXN2 expr inh: reduces ATXN2 reporter expression in HEK-293 cells; HEK-293 ATXN2-luciferase reporter, luminescence, 24 h; Potency, µM (series often up to 57 µM), for the others: at the top dose activity change, negative = inhibition, usual class: inhibitors; 360,000 tested, 0.72% active; AID 1745845; note: % is set by controls: 0 for no effect and ±100 for the full control effect; nearly all actives have a fitted effect of over 55% in size
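qHTS (up to 57 uM final) was run with 24 h compound exposure of reporter cells at 37 °C. Each well was multiplexed: SteadyGlo luminescence measured ATXN2-luciferase expression after a fluorogenic Gly-Phe-AFC viability readout (25 uM final).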
An asterisk follows results filed as active; i = inactive; ? = inconclusive; / = no result shown; [ ] = another dose, or the depositor's remark. An excerpt weighted towards active compounds, which were near 6.3% of everything screened. Calls come from the whole dose curve; as a rule, active = well fitted curve in the direction sought with a large enough effect; inconclusive = small, poorly fitted or top-dose-only effect, or another doubt; inactive = no such curve, though single readings can be large; an effect the other way counts as inactive or inconclusive. Potency is the fitted concentration of half-maximal effect.

SMILES	VP16 counter	S2 tox	RORgamma inh	TGFb SMAD3 inh	HepG2 viability	ATXN2 expr inh
CCN(CC)C(=O)C1CCCN(c2ncnc3c2cnn3-c2ccc(Cl)cc2)C1 (configuration not stated)	3%	?	23%	-2%	-25%	13µM*
CC(=O)Oc1ccc(-n2c(=O)c3ccccc3c3ccccc3c2=O)cc1	-4%	i	7%	-4%	-12%	-2%
O=C(NNC1=NS(=O)(=O)c2ccccc21)c1ccccc1	?	i	13µM*	3%	-10%	7%
N#CCCn1c(=O)c(-c2cccc(C#N)c2)nc2cnc(N3CCOCC3)nc21	-2%	/	14%	/	/	/
CC(=O)Nc1nc2cc3c(cc2s1)OCCO3	-13%	i	?	-6%	-18%	-9%
C=C1C(=O)O[C@@H]2[C@H]3O[C@]3(C)CC/C=C(\C)CC[C@@H]12	/	i	/	13µM*	13µM*	14%
C#CCC(Cc1cnc2nc(N)nc(N)c2n1)c1ccc(C(=O)N[C@@H](CCC(=O)O)C(=O)O)cc1 (some centres not stated)	/	?	/	/	/	0.54µM*
CCC(C)S(=O)(=O)c1oc(-c2ccc(F)cc2)nc1S(=O)(=O)c1ccc(F)cc1 (configuration not stated)	/	/	/	?	3.5µM*	/
COc1ccc2c(c1)-c1nc(NC(=O)c3cccs3)sc1CC2	?	i	8.9µM*	?	19%	26%
CC12CCC(C(=O)N(CSC(=S)N/N=C\c3ccccc3)C1=O)C2(C)C (configuration not stated)	1.6µM*	i	1.1µM*	0%	-51%	3%
Oc1ccc(/C=C/c2ccc3cccc(O)c3n2)cc1Br	18µM*	/	3.2µM*	?	-57%	-18%
CC(=O)Nc1ccc(/C=N/NC(N)=S)cc1	-8%	i	-7%	/	/	13%
CC(C)(C)Nc1nc(NN)nc(NC(C)(C)C)n1	20µM*	i	7.1µM*	?	-5%	-37%
CCc1nnc(SCc2cccc(F)c2)c2cc3sc(C)cc3n12	/	/	/	?	-26%	/
COc1ccc(CCNC(=S)Nc2cccc(C)c2C)cc1	7.9µM*	i	4µM*	4%	2%	2%
c1ccc(COc2ncnc3c2ncn3CCCNCc2cccs2)cc1	/	?	/	15%	2%	3%
COC(=O)C1=C(C)NC(=O)CC1c1cc2c(cc1Br)OCO2 (configuration not stated)	-7%	i	13%	-1%	3%	4%
CC(C)OC(=O)c1sc2nc(-c3ccccc3)ccc2c1N	?	/	7.1µM*	0%	-27%	5%
COc1cccc(C2=Nn3c(nnc3-c3ccccc3O)SC2)c1	?	i	?	-5%	-17%	-2%
O=C(NCc1ccc2[nH]c3c(c2c1)CCCC3)N1CCOCC1	-1%	/	-1%	/	/	/
Cc1ccc(S(=O)(=O)N(C)C)cc1NC(=O)C(C)OC(=O)c1cc[n+]([O-])cc1 (configuration not stated)	/	?	/	-2%	1%	-3%
C=CCn1c(-c2cccn(Cc3cccc(Cl)c3)c2=O)n[nH]c1=S	?	i	13µM*	-13%	1%	10%
CCc1nnc2c3ccccc3nc(Nc3ccc(F)c(Cl)c3)n12	/	i	/	14%	0%	1%
O=C(N/N=C(\Cc1ncc[nH]1)c1ccccc1)c1ccccc1	-9%[10 µM]	/	11µM*	/	/	/
COc1ccc(C(N)=S)cc1	?	?	13µM*	0%	0%	-1%
SMILES	VP16 counter	S2 tox	RORgamma inh	TGFb SMAD3 inh	HepG2 viability	ATXN2 expr inh
COCC(C)NC(=O)NC1(C(F)(F)F)Oc2ccc(Cl)cc2O1 (configuration not stated)	11µM*	?	10µM*	-17%	-42%	-22%
CCOc1cc(CNCCc2ccc(S(N)(=O)=O)cc2)ccc1OCc1ccc(Cl)cc1	?	?	?	?	-106%	?
Cn1cc(CN(C(=O)Nc2ccc(Cl)c(Cl)c2)C2CCCCC2)c2ccccc21	/	i	/	-5%	-5%	14%
O=C(Nc1cccc(F)c1)C1CCCN(S(=O)(=O)c2ccccc2)C1 (configuration not stated)	4%	i	39%	-16%	-23%	-17%
CCCCNC(=O)C1(C)CCCCN1Cc1ccc(-c2ccccc2)cc1 (configuration not stated)	/	i	/	-19%	-5%	-26%
Oc1c(Cl)cc(Cl)cc1Sc1cc(Cl)cc(Cl)c1O	13µM*	i	?	/	/	1%
CCOc1ccc(N=Nc2cc(C(C)C)ccc2O)cc1	0%	i	0%	-13%	14%	1%
S=c1[nH]nc(-c2ccco2)n1/N=C/c1ccccc1Cl	22µM*	i	3.2µM*	6%	-3%	7%
Cc1nc(N2CCOCC2)c2c(C(=O)NCc3ccc(Cl)cc3)c(C)oc2n1	/	/	/	-2%	1%	/
COc1ccc(-c2nc(N=Nc3ccc(O)cc3)n[nH]2)cc1	-8%	8.9µM*	-7%[10 µM]	-11%	3%	-8%
Cc1cccc(S(=O)(=O)NC(=O)C2(C)CCN2C(=O)C2(c3ccc(Cl)cc3)CCC2)c1 (configuration not stated)	/	i	/	2%	5%	10%
COc1cc(/C=N/NC(=O)c2cc(-c3ccccc3)nc3ccccc23)cc(OC)c1O	0%	i	-13%	8%	-26%	/
c1ccc(-c2nn[nH]n2)c(Nc2cccc3c2CCCC3)c1	-22%	/	18%	/	/	/
CC(=O)Oc1ccc(N2C(=O)C3C4C=CC(CO)(O4)C3C2=O)cc1 (configuration not stated)	?	?	5µM*	8%	17%	1%
CCC(CO)[n+]1c(C)cc(/C=C2\Sc3ccccc3N2Cc2ccccc2)cc1C (configuration not stated)	7.1µM*	?	?	0%	-17%	?
NNc1nc2c(Cl)ccc(Cl)c2s1	18µM*	i	11µM*	0%	-24%	-13%
Cn1ncc2cc(NC(=S)NC(=O)c3ccccc3)ccc21	?	i	10µM*	-11%	-8%	37%
COc1ccc(CCNC(=S)Nc2cc(C)ccc2C)cc1	-2%	i	21%	14%	-3%	-11%
Cc1cccc(-c2noc(CCCC(=O)Nc3ccc(C(N)=O)cc3)n2)c1	11µM*	?	16µM*	-1%	-2%	-16%
C[C@@H]1CN([C@H](C)CO)S(=O)(=O)c2ccc(C#Cc3ccccc3)cc2O[C@H]1CN(C)C(=O)Nc1ccc2c(c1)OCO2	/	?	/	10%	-2%	?
Fc1cc(Br)ccc1NC(=S)Nc1ccccc1	?	i	?	?	-40%	42%
C/C(=N\Nc1ncnc2sc(C)c(C)c12)c1ccccn1	0.79µM*	?	0.4µM*	-8%	-88%	0.28µM*
